Reference: PMC7862700, “An all-to-all approach to the identification of sequence-specific readers for epigenetic DNA modifications on cytosine”

Tests used:
Test in all cases: DAPPL (digital affinity profiling via proximity ligation, sequencing); 10 mM Tris-HCl pH 7.5, 50 mM NaCl, 1 mM DTT, 4% glycerol, room temperature, 30 min; GST-TFs on glutathione beads, 16-mer random dsDNA library, 0.1% formaldehyde crosslink after washing; high values mean tight binding
HSF1 = HSF1 (Homo sapiens, UniProt Q00613 1-529); settings: protein: recombinant; tags: N-terminal GST; chain copies: 3; dsDNA, one strand shown
Chain of HSF1 (Q00613 whole entry, the tested form may be a part): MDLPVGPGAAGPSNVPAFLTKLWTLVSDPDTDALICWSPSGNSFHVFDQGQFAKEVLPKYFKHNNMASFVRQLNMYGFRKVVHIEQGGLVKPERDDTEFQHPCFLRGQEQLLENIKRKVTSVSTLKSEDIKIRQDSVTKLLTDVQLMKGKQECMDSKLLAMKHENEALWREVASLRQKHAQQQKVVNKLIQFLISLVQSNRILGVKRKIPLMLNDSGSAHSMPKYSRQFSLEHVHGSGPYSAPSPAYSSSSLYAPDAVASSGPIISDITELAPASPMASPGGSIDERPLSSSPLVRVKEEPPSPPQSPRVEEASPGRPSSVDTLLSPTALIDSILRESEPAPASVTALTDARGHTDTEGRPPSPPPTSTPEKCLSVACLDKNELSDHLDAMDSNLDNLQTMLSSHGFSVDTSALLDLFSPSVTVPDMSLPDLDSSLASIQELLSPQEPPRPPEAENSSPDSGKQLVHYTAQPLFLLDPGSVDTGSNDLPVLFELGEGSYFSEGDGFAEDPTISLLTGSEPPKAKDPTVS
Method in brief: (§1)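 GST fusions of human transcription factors were expressed in yeast and captured with glutathione beads. Once given DNA barcodes and pooled alongside a tag-only sample, they were incubated for 30 min at room temperature with 200 nmole of a random double-stranded 16-mer DNA library in Tris/NaCl/DTT/glycerol buffer, then washed, crosslinked (0.1% formaldehyde), proximity-ligated, PCR-amplified and sequenced on an Illumina NextSeq500. The binding signal of each hexamer is its read frequency for a factor divided by its frequency for the tag-only sample.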

ELF4 = ELF4 (Homo sapiens, UniProt Q99607 1-663); settings: protein: recombinant; tags: N-terminal GST; dsDNA, one strand shown
Chain of ELF4 (Q99607 whole entry): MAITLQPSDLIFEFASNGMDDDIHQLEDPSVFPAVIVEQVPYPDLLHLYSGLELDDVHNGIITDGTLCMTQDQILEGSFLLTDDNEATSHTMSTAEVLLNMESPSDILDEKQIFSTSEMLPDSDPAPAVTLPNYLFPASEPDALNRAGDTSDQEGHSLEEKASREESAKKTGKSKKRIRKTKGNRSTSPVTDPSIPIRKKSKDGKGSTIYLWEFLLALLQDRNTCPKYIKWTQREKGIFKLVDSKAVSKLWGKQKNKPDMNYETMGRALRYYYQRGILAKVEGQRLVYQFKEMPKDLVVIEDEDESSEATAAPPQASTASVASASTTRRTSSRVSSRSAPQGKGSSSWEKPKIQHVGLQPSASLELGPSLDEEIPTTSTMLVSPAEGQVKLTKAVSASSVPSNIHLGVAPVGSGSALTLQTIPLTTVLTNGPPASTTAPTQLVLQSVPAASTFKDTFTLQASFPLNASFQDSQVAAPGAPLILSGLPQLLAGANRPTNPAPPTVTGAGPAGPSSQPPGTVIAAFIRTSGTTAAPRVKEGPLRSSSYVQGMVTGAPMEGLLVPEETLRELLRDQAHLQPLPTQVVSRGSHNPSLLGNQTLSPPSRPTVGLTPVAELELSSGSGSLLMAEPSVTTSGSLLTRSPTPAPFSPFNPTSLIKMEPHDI
Method in brief: as §1

ELK4 = biological target: T1, ELK4 (Homo sapiens, UniProt P28324-2 1-405); settings: protein: recombinant; tags: N-terminal GST; dsDNA, one strand shown
T1 sequence: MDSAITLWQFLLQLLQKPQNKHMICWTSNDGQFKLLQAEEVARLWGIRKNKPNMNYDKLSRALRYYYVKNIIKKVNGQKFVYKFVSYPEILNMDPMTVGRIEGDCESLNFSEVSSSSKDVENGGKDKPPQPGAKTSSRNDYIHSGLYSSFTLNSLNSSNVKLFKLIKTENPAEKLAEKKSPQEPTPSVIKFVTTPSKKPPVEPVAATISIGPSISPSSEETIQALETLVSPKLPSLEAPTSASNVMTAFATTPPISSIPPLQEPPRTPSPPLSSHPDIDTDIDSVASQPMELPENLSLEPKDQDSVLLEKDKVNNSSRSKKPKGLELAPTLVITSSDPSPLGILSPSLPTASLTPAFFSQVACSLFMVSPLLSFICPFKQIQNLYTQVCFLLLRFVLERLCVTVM
Method in brief: as §1

ETV7 = biological target: T2, ETV7 (Homo sapiens, UniProt Q9Y603 1-341); settings: protein: recombinant; tags: N-terminal GST; dsDNA, one strand shown
T2 sequence: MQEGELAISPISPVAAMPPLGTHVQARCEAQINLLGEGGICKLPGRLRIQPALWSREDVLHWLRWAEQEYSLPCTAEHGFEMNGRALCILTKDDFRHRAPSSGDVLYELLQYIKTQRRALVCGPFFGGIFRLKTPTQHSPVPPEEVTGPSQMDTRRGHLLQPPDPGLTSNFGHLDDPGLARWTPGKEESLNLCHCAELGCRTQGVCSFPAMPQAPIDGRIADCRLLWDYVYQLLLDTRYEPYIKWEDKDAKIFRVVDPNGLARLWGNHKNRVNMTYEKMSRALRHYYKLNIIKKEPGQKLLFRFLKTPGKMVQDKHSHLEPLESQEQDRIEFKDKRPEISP
Method in brief: as §1

ELF1 = ELF1 (Homo sapiens, UniProt P32519 1-619); settings: protein: recombinant; tags: N-terminal GST; dsDNA, one strand shown
Chain of ELF1 (P32519 whole entry): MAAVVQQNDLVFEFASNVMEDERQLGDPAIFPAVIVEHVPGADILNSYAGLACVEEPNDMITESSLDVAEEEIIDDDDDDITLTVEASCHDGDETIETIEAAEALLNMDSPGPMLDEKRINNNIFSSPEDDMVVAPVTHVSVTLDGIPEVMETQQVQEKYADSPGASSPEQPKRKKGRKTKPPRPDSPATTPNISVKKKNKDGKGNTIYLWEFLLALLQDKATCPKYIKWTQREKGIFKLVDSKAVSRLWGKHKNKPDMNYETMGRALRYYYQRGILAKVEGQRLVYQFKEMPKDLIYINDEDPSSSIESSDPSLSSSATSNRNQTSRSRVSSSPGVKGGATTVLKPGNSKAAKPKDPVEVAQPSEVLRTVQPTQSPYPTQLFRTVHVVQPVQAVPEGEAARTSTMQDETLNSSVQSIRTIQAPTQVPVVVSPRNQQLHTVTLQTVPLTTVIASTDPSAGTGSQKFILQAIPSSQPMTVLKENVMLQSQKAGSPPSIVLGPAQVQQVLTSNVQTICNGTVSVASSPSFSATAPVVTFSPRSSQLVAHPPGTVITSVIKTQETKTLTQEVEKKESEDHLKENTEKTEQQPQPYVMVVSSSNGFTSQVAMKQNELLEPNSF
Method in brief: as §1

EHF = biological target: T3, EHF (Homo sapiens, UniProt Q9NZC4 1-300); settings: protein: recombinant; tags: N-terminal GST; dsDNA, one strand shown
T3 sequence: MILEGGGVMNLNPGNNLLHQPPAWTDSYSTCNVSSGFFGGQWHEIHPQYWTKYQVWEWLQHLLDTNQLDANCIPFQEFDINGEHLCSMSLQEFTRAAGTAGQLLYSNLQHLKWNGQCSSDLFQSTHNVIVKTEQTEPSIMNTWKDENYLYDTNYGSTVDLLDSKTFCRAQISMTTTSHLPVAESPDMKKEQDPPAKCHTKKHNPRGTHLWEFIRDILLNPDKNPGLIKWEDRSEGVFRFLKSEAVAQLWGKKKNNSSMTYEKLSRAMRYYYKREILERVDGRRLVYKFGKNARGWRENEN
Method in brief: as §1

ETV2 = biological target: T4, ETV2 (Homo sapiens, UniProt O00321 1-342); settings: protein: recombinant; tags: N-terminal GST; dsDNA, one strand shown
T4 sequence: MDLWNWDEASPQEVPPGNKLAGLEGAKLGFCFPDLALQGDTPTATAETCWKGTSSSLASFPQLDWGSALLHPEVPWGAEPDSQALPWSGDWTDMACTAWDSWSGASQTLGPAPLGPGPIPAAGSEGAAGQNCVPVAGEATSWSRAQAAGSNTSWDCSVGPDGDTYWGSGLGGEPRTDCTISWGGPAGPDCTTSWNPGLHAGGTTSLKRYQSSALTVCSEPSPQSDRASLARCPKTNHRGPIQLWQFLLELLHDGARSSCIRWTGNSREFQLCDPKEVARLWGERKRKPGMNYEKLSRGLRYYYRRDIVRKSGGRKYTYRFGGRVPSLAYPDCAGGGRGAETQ
Method in brief: as §1

CRX = CRX (Homo sapiens, UniProt O43186 1-299); settings: protein: recombinant; tags: N-terminal GST; dsDNA, one strand shown
Chain of CRX (O43186 whole entry): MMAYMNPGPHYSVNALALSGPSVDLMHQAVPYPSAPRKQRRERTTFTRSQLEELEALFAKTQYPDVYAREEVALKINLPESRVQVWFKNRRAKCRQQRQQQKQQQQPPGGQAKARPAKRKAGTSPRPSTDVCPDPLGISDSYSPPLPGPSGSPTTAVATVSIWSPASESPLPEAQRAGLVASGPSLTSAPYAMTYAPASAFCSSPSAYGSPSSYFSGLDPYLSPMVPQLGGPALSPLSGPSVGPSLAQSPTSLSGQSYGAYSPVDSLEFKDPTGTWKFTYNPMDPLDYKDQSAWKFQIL
Method in brief: as §1

ERF = biological target: T5, ERF (Homo sapiens, UniProt P50548 1-548); settings: protein: recombinant; tags: N-terminal GST; dsDNA, one strand shown
T5 sequence: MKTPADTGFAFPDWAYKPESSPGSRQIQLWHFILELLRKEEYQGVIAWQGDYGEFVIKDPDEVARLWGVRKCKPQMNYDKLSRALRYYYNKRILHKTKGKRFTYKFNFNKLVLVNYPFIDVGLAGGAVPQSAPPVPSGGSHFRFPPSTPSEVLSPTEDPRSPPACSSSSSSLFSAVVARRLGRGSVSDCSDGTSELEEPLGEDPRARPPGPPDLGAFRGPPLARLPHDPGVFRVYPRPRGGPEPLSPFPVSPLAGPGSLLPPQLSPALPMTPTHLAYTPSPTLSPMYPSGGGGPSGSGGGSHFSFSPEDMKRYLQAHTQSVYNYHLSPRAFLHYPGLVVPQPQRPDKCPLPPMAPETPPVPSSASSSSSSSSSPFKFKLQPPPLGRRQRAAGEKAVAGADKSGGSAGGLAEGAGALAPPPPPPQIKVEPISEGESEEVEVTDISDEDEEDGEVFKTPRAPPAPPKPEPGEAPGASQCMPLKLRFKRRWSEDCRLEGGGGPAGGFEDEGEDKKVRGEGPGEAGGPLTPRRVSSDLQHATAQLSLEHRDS
Method in brief: as §1

SPI1 = SPI1 (Homo sapiens, UniProt P17947 1-270); settings: protein: recombinant; tags: N-terminal GST; dsDNA, one strand shown
Method in brief: as §1

SPIC = biological target: T6, SPIC (Homo sapiens, UniProt Q8N5J4 1-248); settings: protein: recombinant; tags: N-terminal GST; dsDNA, one strand shown
T6 sequence: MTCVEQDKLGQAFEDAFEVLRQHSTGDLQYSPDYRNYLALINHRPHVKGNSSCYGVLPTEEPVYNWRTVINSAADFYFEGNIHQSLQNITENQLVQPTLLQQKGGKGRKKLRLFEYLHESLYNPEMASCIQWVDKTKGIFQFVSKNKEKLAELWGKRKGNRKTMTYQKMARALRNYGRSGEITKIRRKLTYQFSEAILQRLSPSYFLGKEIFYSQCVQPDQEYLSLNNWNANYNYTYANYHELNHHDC
Method in brief: as §1

| Sequence | binding signal (HSF1) | binding signal (ELF4) | binding signal (ELK4) | binding signal (ETV7) | binding signal (ELF1) | binding signal (EHF) | binding signal (ETV2) | binding signal (CRX) | binding signal (ERF) | binding signal (SPI1) | binding signal (SPIC) |
| --- | --- | --- | --- | --- | --- | --- | --- | --- | --- | --- | --- |
| ATCGCG | 1.09 fold enrichment (6-mer frequency, TF over GST control) | 1 fold enrichment (6-mer frequency, TF over GST control) | 1 fold enrichment (6-mer frequency, TF over GST control) | 1.05 fold enrichment (6-mer frequency, TF over GST control) |  |  |  |  |  |  |  |
| CATTAG | 1.07 fold enrichment (6-mer frequency, TF over GST control) |  | 1.1 fold enrichment (6-mer frequency, TF over GST control) |  | 1.05 fold enrichment (6-mer frequency, TF over GST control) | 1 fold enrichment (6-mer frequency, TF over GST control) | 1.03 fold enrichment (6-mer frequency, TF over GST control) | 1.26 fold enrichment (6-mer frequency, TF over GST control) | 1.01 fold enrichment (6-mer frequency, TF over GST control) |  |  |
| TCGAAA | 2.08 fold enrichment (6-mer frequency, TF over GST control) |  |  | 1.05 fold enrichment (6-mer frequency, TF over GST control) |  |  |  | 1.16 fold enrichment (6-mer frequency, TF over GST control) | 1.01 fold enrichment (6-mer frequency, TF over GST control) | 1.02 fold enrichment (6-mer frequency, TF over GST control) | 1.06 fold enrichment (6-mer frequency, TF over GST control) |
